Screening results: PubChem, several laboratories
VHR inh abs – inhibitors of human VHR1 phosphatase (DUSP3) | hit rate 0.52% among 290,000 | P51452 | inhibition, % at 13.3 µM | AID 1654 | recombinant VHR phosphatase, pNPP absorbance; in the data active means inhibition above about 50%
Target sequence (P51452 whole entry, looked up): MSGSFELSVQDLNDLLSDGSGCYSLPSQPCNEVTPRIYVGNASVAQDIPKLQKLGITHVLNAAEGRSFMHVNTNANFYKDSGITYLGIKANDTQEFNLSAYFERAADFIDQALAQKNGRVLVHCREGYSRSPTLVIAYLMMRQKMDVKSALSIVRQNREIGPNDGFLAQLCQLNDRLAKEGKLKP
TcdB inh – inhibitors of Clostridioides difficile toxin B glycohydrolase; hit rate 0.24% among 350,000; TcdB glycohydrolase enzymatic assay, plate reader; inhibition, % at 9.99 µM; AID 652162; in the data active means inhibition above about 10%
Yp Topo-I inh – inhibitors of Yersinia pestis topoisomerase I | activity, % at 10 µM | hit rate 0.064% among 360,000 | Y. pestis Topo-I cleavage product accumulation, plate reader; in the data active means activity above about 50%, passing the limit was not always enough
FadD28 binding – inhibitors of Mycobacterium tuberculosis FadD28 bisubstrate binding | hit rate 0.22% among 360,000 | FadD28 bisubstrate probe binding, fluorescence polarization | inhibition, % at 12.5 µM; in the data active means inhibition above about 8.5%, passing the limit was not always enough
Mtb BioA inh – BioA (M. tuberculosis) enzyme inhibition. purified M. tuberculosis BioA enzyme, plate reader. inhibition, % at 9.99 µM. hit rate 0.096% among 360,000. AID 602481; in the data active means inhibition above about 40%
MazEF act – activators of E. coli MazEF toxin-antitoxin RNase. activation, % at 20 µM. P0AE70. hit rate 0.32% among 350,000. AID 504720. FAM/BHQ RNA-DNA oligo cleavage fluorescence, 5 h; in the data active means activation above about 50%
Target sequence (P0AE70 whole entry, looked up): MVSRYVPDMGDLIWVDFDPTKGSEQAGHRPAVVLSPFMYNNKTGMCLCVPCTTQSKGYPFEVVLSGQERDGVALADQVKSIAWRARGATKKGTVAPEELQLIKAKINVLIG
Active calls of the source: *; / = no result given. Hits are enriched below; roughly 1% of the tested compounds scored in any of these assays.

SMILES	VHR inh abs	TcdB inh	Yp Topo-I inh	FadD28 binding	Mtb BioA inh	MazEF act
C[C@H]1CN([C@@H](C)CO)C(=O)c2ccccc2-c2ccccc2CO[C@H]1CN(C)S(=O)(=O)CC(F)(F)F	/	0	/	/	-1	/
CC1CCCC(C)N1CCCNC(=O)C1CCCN(c2ncnc3c2nc2n3CCCCC2)C1 (stereo not given)	43	1	-4	0	1	7
CO[C@H]1CN(C)C(=O)c2ccc(NC(=O)CC(F)(F)F)cc2OC[C@H](C)N(C(C)=O)C[C@@H]1C	/	1	/	/	/	/
COc1cccc(C(=O)C2CCCN(C(=O)c3ccccc3Cl)C2)c1 (stereo not given)	35	3	16	-5	1	5
COc1cc2c(cc1OC)C(C)N(C(=O)c1cccs1)CC2 (stereo not given)	11	1	7	-5	/	-1
CCc1nn(C(C)C(=O)N(C)Cc2ccccc2)c(=O)c2cc3occc3n12 (stereo not given)	6	-1	-7	1	-4	9
COc1ccc(N2CCC(CNC(=O)Nc3ccc(Cl)cc3)C2)cc1 (stereo not given)	52*	-15	-8	-1	0	24
CC(C)c1cc(=O)oc2c3c4c(cc12)CCCN4CCC3	18	/	8	-1	1	88*
COC1=C(Nc2ccccc2OC)C(=O)c2ccccc2C1=O	4	0	-11	-3	1	12
COc1cccc(CNCCc2c[nH]c3ccccc23)c1OCc1ccccc1	60*	1	-4	-2	/	5
COCCNC(=S)N(CCc1c(C)[nH]c2ccc(C)cc12)Cc1ccco1	18	0	-1	-3	/	-5
CNC(=O)CSc1nc(-c2ccccc2)c(-c2ccccc2)o1	14	2	2	-3	2	-1
CC(C)CC#Cc1ccc2c(c1)O[C@@H](CN(C)Cc1ccc(C(=O)O)cc1)[C@H](C)CN([C@@H](C)CO)S2(=O)=O	/	/	/	/	0	/
Cc1cc(=O)n2nc(N3CCC(C(=O)NCc4ccccc4)CC3)sc2n1	52*	1	6	-1	-1	0
O=C(O)c1cccc(CN2C(=O)c3ccccc3C2=O)c1	-22	0	-1	/	0	-11
COc1ccc(C(=O)NCCc2c[nH]c3ccccc23)cc1S(=O)(=O)N1CCOCC1	27	/	-8	8.4*	-1	-8
C[C@@H]1CN([C@H](C)CO)S(=O)(=O)c2ccc(C#Cc3ccncc3)cc2O[C@@H]1CN(C)C(=O)C1CCOCC1	/	-4	/	/	-1	/
Cc1ccc(S(=O)(=O)Nc2ccc3c(c2)C(=O)N([C@@H](C)CO)C[C@H](C)[C@H](CN(C)Cc2ccc(C(F)(F)F)cc2)OCCCC[C@H](C)O3)cc1	/	2	/	/	1	/
COc1ccc2c3c(n(C)c2c1)[C@@H](CO)N(CC1CCOCC1)CC31CCN(Cc2nccs2)CC1	/	-5	/	/	/	/
Clc1cccc(CSc2nnc(-c3sccc3-n3cccc3)o2)c1	23	/	58*	-1	-1	-5
COc1ccc(/C(C)=N/Nc2cccc(C(=O)O)c2)cc1OC	5	0	1	0	2	-1
CC(=O)N(c1ccccc1C)S(=O)(=O)c1ccc(Cl)cc1	22	11*	-5	-1	/	-27
CCOC(=O)/C=c1/s/c(=C\c2c(OC)ccc3ccccc23)c(=O)n1CC(=O)NCC1CCCO1 (stereo not given)	/	-4	24	1	/	184*
CCN(CC)CCN(Cc1cc2cc3c(cc2[nH]c1=O)OCCO3)C(=S)NCCCN(C)C	14	1	8	-2	-3	-25
O=C(c1ccccc1F)N1CCN(c2ccc([N+](=O)[O-])c3cccnc23)CC1	-5	12*	-7	-1	/	10
SMILES	VHR inh abs	TcdB inh	Yp Topo-I inh	FadD28 binding	Mtb BioA inh	MazEF act
CCOc1ccc(N=CC2=C(O)CC(C)(C)CC2=O)cc1	-7	/	-3	-3	-3	11
CCCNC(=O)N(C)C[C@H]1Oc2ncc(-c3ccncc3)cc2C(=O)N([C@H](C)CO)C[C@H]1C	/	-1	/	/	1	/
O=C(Cc1ccccc1)OC(COCc1ccccc1)C(=O)NCc1ccccc1 (stereo not given)	/	0	/	/	/	/
Cc1nc2ccccc2n2c(O)c(CC(=O)O)cc12	6	/	-10	14*	-15	-428
FC(F)(F)c1cc(Cl)c2nc(-c3ccc(Cl)cc3)c(Cc3ccsc3)n2c1	/	1	/	/	/	/
O=c1[nH]nc(CNc2ccc(C(F)(F)F)cc2)c2ccccc12	9	/	5	-1	-1	1
N#CC1(N2CCN(C(=O)c3ccccc3)CC2)CCCCC1	54*	1	-17	-2	-2	5
C#CCONC(=O)c1cc(OCC(F)(F)F)ccc1OCC(F)(F)F	53*	/	1	-4	2	3
CC(=O)Nc1cccc(C(=O)/C=C/c2ccc(N(C)C)cc2)c1	-4	1	-6	-1	/	145*
CCCOc1ccc2oc(=O)c3c(c2c1)CCCN3C(=O)CN1CCN(c2ncccn2)CC1	56*	/	-1	1	0	3
COc1ccccc1NC(=O)CN1CCN(CC(=O)Nc2ccc(Cl)c(C(F)(F)F)c2)CC1	34	/	20	-3	0	0
COc1ccc(Cl)cc1NC(=O)CSc1nnc(CNC(=O)c2ccco2)o1	6	0	0	-2	0	2
CCOC(=O)C1CCCN(C2=NC(=O)/C(=C/c3ccc(N(C)C)cc3)S2)C1 (stereo not given)	53*	0	4	-1	-28	-176
CC(=O)Nc1ccccc1-c1ccc(C)o1	-4	/	2	-2	-1	9
CN(C)c1ccc2c(c1)[C@@H]1C[C@H](CC(=O)NCc3cccc(F)c3)O[C@H](CO)[C@@H]1O2	/	-33	/	/	2	/
c1ccc(CN=C2NN=C(c3ccccc3)CS2)cc1	6	0	3	0	/	2
COC(=O)C[C@@H]1CC[C@@H]2[C@H](COC[C@H](O)CN2C(=O)Nc2ccccc2OC)O1	/	13*	/	/	3	/
C[C@H]1CN([C@@H](C)CO)C(=O)c2cc(NC(=O)Nc3ccc(F)cc3)ccc2O[C@H]1CN(C)Cc1ccncc1	/	-1	/	/	3	/
O=C(O)c1cccc(N/N=C/c2cc(Br)cc(Br)c2O)c1	-2	/	-14	28*	9	11
COCCN1C(=O)C(CC(=O)Nc2ccc(C(C)=O)cc2)SC1=Nc1ccccc1 (stereo not given)	57*	5	3	-1	4	-4
O=C(Nc1ccn(Cc2c(F)c(F)c(F)c(F)c2F)n1)c1ccc(COc2ccccc2Cl)cc1	52*	/	-3	-3	-1	3
